Inconclusive results are not listed. The source made the active and inactive calls. Rule for the calls: active = hit-call score of the fitted dose curve at least 0.9, where 1 is the maximum; inconclusive = response in the unintended direction; inactive = score below 0.9.
test: ACEA_AR_antagonist_AUC_viability: ACEA Biosciences xCELLigence Real-Time Cell Analysis on Androgen Receptor Antagonism for Viability (AID 2283776);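 note: area under impedance growth curve at 80 h after dosing as viability; hits lower the growth signal relative to DMSO meaning cytotoxicity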
How it was run: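 22Rv1 human prostate cancer cells were seeded on electrode plates, monitored overnight, then exposed to eight 1:4 dilutions from 100 uM final. Impedance-based growth kinetics at 80 h gave an AUC viability endpoint normalized to DMSO.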

| SMILES | outcome | AC50 |
| --- | --- | --- |
| CCCO[Si](OCCC)(OCCC)OCCC | inactive | – |
| CCCCCCC(C)O (stereo unspecified) | inactive | – |
| COc1ccccc1O | inactive | – |
| CC(=O)Nc1cc(S(=O)(=O)O)cc2cc(S(=O)(=O)O)c(N=Nc3ccccc3)c(O)c12 | inactive | – |
| CC(O)CNCC(C)O (stereo unspecified) | inactive | – |
| C1CCCNCC1 | inactive | – |
| O=C(O)CS | inactive | – |
| CCCCCC(=O)O[C@]1(C(C)=O)CC[C@H]2[C@@H]3CCC4=CC(=O)CC[C@]4(C)[C@H]3CC[C@@]21C | – | 416 nM (active) |
| CCCCCCCCCCCCOCCOS(=O)(=O)O | inactive | – |
| CCC(=O)OC(C)(C)C1CC=C(C)CC1 (stereo unspecified) | inactive | – |
| CCC(C)(C)C1CCC(=O)CC1 | inactive | – |
| CC1COC(=O)O1 (stereo unspecified) | inactive | – |
| O=S(=O)(O)c1cc(S(=O)(=O)O)c2c(N=Nc3ccccc3)c(O)ccc2c1 | inactive | – |
| CCCCCCCC(=O)N(C)C | inactive | – |
| CC(C)C(=O)c1ccccc1 | inactive | – |
| C=CC(O)CCCCC (stereo unspecified) | inactive | – |

Reference: PubChem BioAssay (EPA / NIEHS)
